Screens (PubChem BioAssay)
RXFP1 ag = activates the human relaxin receptor RXFP1; HEK293T-RXFP1 cAMP TR-FRET, 30 min; response scale: percent of porcine relaxin response, buffer zero; Potency, µM (titrated, usually from 57.5 µM), for the others: at the top dose activation, usual class: activators; 370,000 tested, 0.3% active; active = well fitted activation curve with a large enough effect; inconclusive = small, poorly fitted or top-dose-only effect; note: potency is the fitted concentration of half-maximal effect; % is set by controls: 0 for no effect and ±100 for the full control effect; nearly all actives have a fitted effect of over 60% in size
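HEK293T cells stably expressing RXFP1 were pretreated with the PDE4 inhibitor Ro 20174, exposed to compounds for 30 min at 37C, lysed, and cAMP was read by TR-FRET. Data normalized to buffer (basal) and 29 nM porcine relaxin (100%).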
gsp antagonist = gsp mutant antagonism. Potency, µM (top dose mostly 76.9 µM), inactives show at the top dose activity change, negative = inhibition, actives largely listed as inhibitors. gsp-mutant cells, cAMP HTRF, 30 min. 340,000 tested, 0.4% active; calls by dose curve; cell line not stated here;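 note: intracellular cAMP measured with PDE inhibitor Ro 20-1724 present during compound exposure; potency is the fitted concentration of half-maximal effect; % is set by controls: 0 for no effect and ±100 for the full control effect; nearly all actives have a fitted effect of over 65% in size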
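HTRF cAMP read-out (cAMP-d2 plus anti-cAMP antibody-K in lysis buffer, 30 min RT). Before lysis, cells are exposed to compounds with […] for 30 min at 37C in DPBS containing Ca/Mg, BSA and Tween 20.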
Akt phos inh = inhibitors of Akt phosphorylation. Neuro2A IGF-stimulated pAkt S473 HTRF, 20 min; active compounds read low. 360,000 tested, 0.32% active. AID 651550. activity change, % for hits at 50 µM; in the data active = activity change below about -80%; inconclusive = mostly about -51% to -80%; note: % is set by controls: 0 for no effect and ±100 for the full control effect
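Neuro2A cells in DMEM with 0.5% FBS, overnight at 37 deg C, given compound at single 50 µM final, then IGF (6 nM final) for 20 min at 37 deg C. Lysed; phospho-Akt Ser473 by HTRF after 24 h, 665/615 ratio.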
RXFP1 antagonist = antagonists of human relaxin receptor RXFP1; Q9HBX9; HEK293-RXFP1, relaxin-stimulated cAMP HTRF, 30 min; active compounds read low; activity change, negative = inhibition, % at 57.5 µM; 350,000 tested, 0.59% active;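 active = activity change of -60% or lower, but not beyond a set lower limit; inconclusive = change between -60% and -40%, or beyond the set limit; inactive = change above -40%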; note: % is set by controls: 0 for no effect and ±100 for the full control effect
gsp ag = gsp mutant agonism; gsp mutant cells, cAMP HTRF, 30 min; Potency, µM (top dose mostly 76.9 µM), for the others: top-dose activation (cAMP increase), usual class: activators; 340,000 tested, 0.13% active; active = well fitted activation curve with a large enough effect; inconclusive = small, poorly fitted or top-dose-only effect, or another doubt; inactive = no such curve, though single readings can be large or run the other way; cell line not stated here;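 note: phosphodiesterase inhibitor Ro 20-1724 added with compounds to block cAMP breakdown; potency is the fitted concentration of half-maximal effect; nearly all actives have a fitted effect of over 60% in size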
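Cells in DMEM/10% FBS with G418 were pretreated with compounds in DMSO plus […] (300 uM stock) for 30 min at 37C. cAMP was measured by HTRF (cAMP-d2 plus anti-cAMP antibody-K) after 30 min at room temperature.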
TSHR antag = antagonists of human thyroid stimulating hormone receptor; TSHR-expressing cells, TSH-stimulated cAMP HTRF, 2 h; active compounds read low; activity change, negative = inhibition, % at 11.5 µM; 330,000 tested, 0.2% active; AID 504810;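 active = activity change below a set negative limit, meaning inhibition stronger than a set level, cut at about -70% in these data; inconclusive = activity change between two set negative limits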; note: % is set by controls: 0 for no effect and ±100 for the full control effect
Target sequence (P16473 whole entry, looked up): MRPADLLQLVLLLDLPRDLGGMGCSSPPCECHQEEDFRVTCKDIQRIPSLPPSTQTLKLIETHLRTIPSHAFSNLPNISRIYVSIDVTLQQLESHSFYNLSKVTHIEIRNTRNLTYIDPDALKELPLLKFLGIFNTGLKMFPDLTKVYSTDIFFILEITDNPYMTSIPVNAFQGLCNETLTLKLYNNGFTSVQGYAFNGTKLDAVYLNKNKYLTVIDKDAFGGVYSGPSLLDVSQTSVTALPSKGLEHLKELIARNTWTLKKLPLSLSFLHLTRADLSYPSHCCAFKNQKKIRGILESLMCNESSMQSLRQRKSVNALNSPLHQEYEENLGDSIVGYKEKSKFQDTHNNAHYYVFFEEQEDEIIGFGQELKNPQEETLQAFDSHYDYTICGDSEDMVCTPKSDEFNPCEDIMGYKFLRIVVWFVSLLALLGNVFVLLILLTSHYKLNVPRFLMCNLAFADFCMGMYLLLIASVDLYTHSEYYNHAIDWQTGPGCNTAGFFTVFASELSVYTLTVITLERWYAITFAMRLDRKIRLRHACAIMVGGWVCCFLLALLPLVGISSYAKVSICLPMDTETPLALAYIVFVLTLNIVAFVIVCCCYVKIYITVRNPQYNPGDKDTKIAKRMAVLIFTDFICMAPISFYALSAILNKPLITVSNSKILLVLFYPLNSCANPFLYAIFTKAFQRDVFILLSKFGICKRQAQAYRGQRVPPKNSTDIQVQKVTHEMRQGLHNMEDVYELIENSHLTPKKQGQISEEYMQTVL
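TSHR-expressing cells were treated with compounds, then stimulated with TSH at EC80 (4nM final) for 2 hours at 37 deg C. Cellular cAMP was measured by HTRF competition between lysate cAMP and cAMP-d2 for a cryptate-labelled anti-cAMP antibody.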
Active calls of the source: *; i = inactive; ? = inconclusive; nt = not tested or not shown; ! = a repeat was not active; [ ] = remark or other dose. A selection: hits, their analogues and other compounds. The true share with any hit is near 1.3%.

SMILES | RXFP1 ag | gsp antagonist | Akt phos inh | RXFP1 antagonist | gsp ag | TSHR antag
COc1cc(-c2cc(OC)c3c(C)oc(C)c3c(=O)c2)ccc1OC(=O)c1ccc(C)cc1 | 0% | nt | nt | ? | nt | nt
C/C(=N\NC(=O)c1c(C)nc2ccccn12)c1ccc(N2CCOCC2)cc1 | 14µM* | 8% | i | 5 | ? | 5
Cc1ccc(C(=O)OCC(=O)NC2CCCCC2)cc1S(=O)(=O)N1CCCCC1 | 1% | 8% | i | -3 | -25% | 2
COc1ccc(/C=C/C2=CC(C)(C)NC(=S)N2)cc1 | 0% | -21% | i | -8 | 6%[15.4 µM] | -8
COc1ccccc1N1CCN(C(=O)c2cccc(S(=O)(=O)N3c4ccccc4CC3C)c2)CC1 (stereo unspecified) | nt | 32µM* | i | -3 | 11% | nt
CCCCOC(=O)c1cccc(NC(=O)CC)c1 | 2% | -6% | -112%* | -12 | -26% | 10
CCn1c2c(c(=N)c3c1CCC3)CCCC2 | 6% | 7% | i | 5 | 23%[15.4 µM] | -3
N#CC(C#N)=C1C=CC=CN1/C(=C\c1ccccc1)C(=O)c1cccs1 | 0% | -3% | i | 0 | -39% | 29
CC(C)c1ccc(N2C(=O)C3C4C=CC(CC4)C3C2=O)cc1 (stereo unspecified) | 6% | 9% | i | 10 | -27% | -3
O=S1(=O)C=CC(c2ccccc2)C1 (stereo unspecified) | -2% | 16% | i | -4 | 0%[15.4 µM] | 7
O=C(Cn1nc(-c2ccccc2)ccc1=O)Nc1ccc(-n2cnnn2)cc1 | -4% | 45µM* | i | ? | 3%[15.4 µM] | 15
CCOC(=O)c1c(-c2ccccc2)c[nH]c1C | nt | 4% | i | -88* | -1% | nt
Cc1occc1C(=O)N1CCN(S(=O)(=O)c2ccccc2)CC1 | -2% | 6% | i | -1 | -12% | 12
CCS(=O)(=O)c1ncc(Cl)c(C(=O)Nc2ccccc2)n1 | 0% | nt | nt | -88* | nt | nt
N#Cc1c(C(F)(F)F)cc(-c2ccc(F)cc2)[nH]c1=O | 12% | -12% | i | -7 | 13%[15.4 µM] | 33
CCCN1CCN(CCNC(=O)Nc2cc(OC)cc(OC)c2)CC1 | 1% | nt | nt | nt | nt | nt
Cc1cc(C)cc(C(=O)NC(=S)Nc2ccc(Cc3ccncc3)cc2)c1 | 1% | -1% | i | 6 | -3% | 21
C/C(=N/NC(=O)c1ccncc1)C(=O)O | nt | nt | nt | 1 | nt | nt
COCCCNC(=O)c1ccc2c(c1)nc1n2CCCCC1 | -1% | nt | nt | -3 | nt | nt
CSC1=NSC2=NC(=O)/C(=C\c3cccs3)C(=N)N12 | 2% | 35µM* | i | -3 | 3% | -10
Cc1nn(C)c(C)c1C1Nc2ccccc2C(=O)N1O (stereo unspecified) | 0% | 4% | i | -7 | 11% | 5
OC1(c2cccc(C(F)(F)F)c2)CCN(c2ncnc3c2[nH]c2ccc(F)cc23)CC1 | 4% | 25µM* | i | -89* | -27% | nt
O=C(COc1ccc(Br)cc1)N1CCOCC1 | 2% | -5% | i | 1 | 4% | 2
Cc1cc(C)cc(N2C(=O)C=CC2=O)c1 | nt | ? | i | -85* | -11% | nt
O=C(NCc1ccc(F)cc1)c1ccncc1 | -1% | 10% | i | 8 | -24% | -121*
SMILES | RXFP1 ag | gsp antagonist | Akt phos inh | RXFP1 antagonist | gsp ag | TSHR antag
CC(=O)OCCNc1cc(Sc2nc3ccccc3[nH]2)c2nonc2c1[N+](=O)[O-] | 5% | ? | i | -78* | ? | -88*
CCOc1ccc2[nH]c(C)c(CN3CCN(CC)CC3)c(=O)c2c1 | -1% | 8% | -122%* | -9 | ? | 19
O=C1c2ccccc2C(=O)N1CCOc1ccccc1Br | 0% | -5% | i | -5 | 3.5µM* | -13
CCOc1cc(C(=O)NC2CC(C)(C)NC(C)(C)C2)cc(OCC)c1OCC | 1% | 0% | i | -12 | -1%[15.4 µM] | -46
O=C(/C=C/c1cccc(Cl)c1)c1ccc([N+](=O)[O-])o1 | 3% | -14% | i | nt | nt | -81*
O=C1c2ccccc2NC(c2ccc(Cl)cc2Cl)N1O (stereo unspecified) | -3% | -9% | -132%* | -9 | -47% | 0
Cc1ccccc1Cc1c(C)nc2c(C(=O)N3CCN(Cc4ccc5c(c4)OCO5)CC3)cnn2c1C | nt | -9% | i | 6 | 13% | nt
NC(=O)C1CCN(c2nc(-c3cccc(Br)c3)cs2)CC1 | nt | nt | nt | nt | nt | -7
COc1cccc(CNc2nc3cc(-c4ccc(OC)cc4C)sc3c(=O)n2C)c1 | nt | nt | i | nt | nt | nt
CC(C)OC(=O)CNc1n[nH]c(=S)[nH]c1=O | 5µM* | nt | i | -39 | 36%[15.4 µM] | -2
CC(C)NC(=O)COc1coc(CN2CCN(c3ccccc3F)CC2)cc1=O | -1% | -1% | i | -4 | -12% | -124*
COc1ccc(OC)c(NC(=O)CN2CCC(C(=O)c3ccc(C)cc3)CC2)c1 | 0% | 28µM* | nt | -21 | 15% | 6
O=C1CCCC/C1=C\Nc1ccccc1C(=O)O | 1% | 7% | i | 1 | -2% | 1
CCOCCn1c(SCCc2ccccc2)nc2c1c(=O)[nH]c(=O)n2C | 0% | -2% | i | 0 | -23% | -3
N#Cc1c(SCC(=O)Nc2nccs2)sc2c(O)cc(=O)[nH]c12 | 8% | 9% | i | -87* | -2% | -1
C/C(=N/NC(=O)c1ccc(C)nc1)c1ccc2c(c1)CCCC2 | 1% | 12% | i | -62* | -1%[15.4 µM] | -3
CC(=O)OCC1=C(C(=O)O)N2C(=O)[C@@H](NC(=O)CSc3ccncc3)[C@H]2SC1 | 2% | 10% | i | -92*! | -7%[15.4 µM] | 9
CCc1ccc2nc(SCC(=O)Nc3ccccc3N3CCOCC3)c(C#N)cc2c1 | 0% | -8% | i | -1 | 1%[15.4 µM] | -2
COc1ccc(-c2c(-c3cc(OC)cc(OC)c3)n(C)c3ccc(Br)cc23)cc1 | 0% | 0% | i | nt | nt | 38
COc1cc(OC)c(NC(=O)N2CCc3cc(OC)c(OC)cc3C2CC(=O)O)cc1Cl (stereo unspecified) | 2% | nt | nt | 7 | nt | nt
CSc1ccc(/C=N/NC(=O)C[n+]2ccccc2)cc1 | 0% | 4% | i | 6 | 20µM* | 7
